# Shown are actives, neighbours in structure and some others; about 6% of the full set was active somewhere.
# DRD3 agonist = agonists of human D3 dopamine receptor; P35462; D3R DiscoveRx beta-arrestin cells, luminescence, 90 min; max activation, %; actives 0.58% (n = 410,000); AID 652048; in the data active = max activation above about 30%; also: 0% is about no effect
# Target sequence (P35462 whole entry, looked up): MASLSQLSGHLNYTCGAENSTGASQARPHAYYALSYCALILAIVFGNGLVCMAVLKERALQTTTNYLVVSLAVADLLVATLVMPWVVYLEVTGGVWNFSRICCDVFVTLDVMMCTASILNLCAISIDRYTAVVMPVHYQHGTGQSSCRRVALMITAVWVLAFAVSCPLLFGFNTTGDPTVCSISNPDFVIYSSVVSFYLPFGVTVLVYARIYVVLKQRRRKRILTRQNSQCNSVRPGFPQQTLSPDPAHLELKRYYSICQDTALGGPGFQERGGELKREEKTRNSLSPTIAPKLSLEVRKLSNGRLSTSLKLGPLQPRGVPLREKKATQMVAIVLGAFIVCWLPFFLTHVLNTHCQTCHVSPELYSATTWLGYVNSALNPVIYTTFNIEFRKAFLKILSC
#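 Agonist-mode cell screen: cells plated at 1500/well and incubated overnight at 37 °C, then exposed to library compounds for 90 min at 37 °C. Detection reagent was added for 30–60 min at room temperature, and luminescence was read.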
# D1 antag = human D1 dopamine receptor antagonism; HEK293 TREx D1 cells, calcium flux, dopamine EC80; active compounds read low; activity change, negative = inhibition, % at 10 µM; actives 3.2% (n = 360,000); in the data active = activity change below about -30%; also: % is scaled to controls: 0 for no effect and ±100 for the full control effect
#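 Cells carrying a force-coupled, tetracycline-inducible human D1 receptor report calcium flux. Each well gets a 10 s baseline, compound with 180 s monitoring, then an EC80 dopamine stimulus with a second 180 s kinetic read.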
# D1 agonist = human D1 receptor agonism. P21728. HEK293 T-REx D1 cells, calcium flux, agonist mode. activation, % at 2 µM. actives 1% (n = 360,000); in the data active = activation above about 30%; also: 0% is about no effect
#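 Inducible HEK293 T-REx D1 cells, force-coupled to calcium signalling, were plated at 4000 cells/well with tetracycline and held overnight at 30 C. After no-wash calcium dye loading, compound-evoked calcium rise over 180 s flagged agonists.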
# D1 potentiator = enhances dopamine response at the human D1 receptor. P21728. HEK293 TREx D1 cells, calcium flux, dopamine EC20 potentiation. potentiation, % at 10 µM. actives 0.036% (n = 360,000). AID 504651; in the data active = potentiation above about 30%; also: 0% is about no effect
# DRD3 antagonist = antagonists of human D3 dopamine receptor; actives 2.5% (n = 360,000); AID 652054; P35462; D3R cells, DiscoveRx beta-arrestin luminescence, antagonist mode; active compounds read low; max response, negative = inhibition, %; in the data active = max response below about -50%; also: % is scaled to controls: 0 for no effect and ±100 for the full control effect
#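 Cells plated overnight at 1500 cells/well, then exposed to library compounds with dopamine controls for 90 minutes at 37 degrees C. DiscoveRx reagent added for 30–60 minutes at room temperature; luminescence read, quantitative HTS format.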
# Numbers without * were called inactive; u = inconclusive; x = not tested or not shown; ! = repeats disagree.
SMILES,DRD3 agonist,D1 antag,D1 agonist,D1 potentiator,DRD3 antagonist
CCOc1cc(CC(=O)N[C@@H](CC(C)C)c2ccccc2N2CCCCC2)ccc1C(=O)O,96*!,15,0,0,37
COc1cc(NS(=O)(=O)c2ccc(N)cc2)nc(C)n1,-7,x,x,x,x
Cc1ccc(C(=O)Cn2cnc3ccccc3c2=O)cc1C,-3,-17,43*,-3,-18
COc1cc(OC)c(NC(=O)COCc2cc(-c3cccs3)on2)cc1Cl,-4,-10,2,-2,x
Cc1ccc(NC(=S)NCc2ccc3c(c2)OCO3)cc1C,1,0,9,6,10
CCOC(=O)c1cc(-c2ccccc2)nc2nc(N(CC)CC)sc12,9,8,15,x,28
O=C(C[n+]1cccc(CNC(=O)c2ccc(OC(F)F)cc2)c1)Nc1cc(C(F)(F)F)ccc1Cl,-24,-23,0,-11,-64*
O=C(c1ccc2c3c(cccc13)CC2)C1CCCN(Cc2ccccn2)C1 (centres undefined),-33,-11,0,-7,-51*
CCCCSc1nc2sc3c(c2c(=O)n1-c1ccccc1C)CC(C)(C)OC3,-2,7,4,0,x
COc1nc(-c2ccccc2)nc(C)c1CC(=O)O,-2,-3,2,-4,-27
Cc1ccc(C(=O)CN2/C(=C(\O)c3ccccc3)C(=O)c3ccccc3S2(=O)=O)c(C)c1,-4,-7,3,-2,-50*
COc1ccc(Br)cc1/C(C)=N/NC1=NCCN1,-20,x,14,-2,-52*
COc1ccc(N(CC(=O)NC2CCCCCC2)S(=O)(=O)c2ccccc2)cc1Cl,4,4,3,0,-6
COc1ccc(OCC(=O)NCCNC(=O)c2cccnc2)cc1,2,-32*,3,x,-10
COc1ccc(N2CCN(C(=O)c3ccccc3Br)CC2)c([N+](=O)[O-])c1,-2,-49*,38*,-8,-25
CC(=O)Nc1ccc(OCCC[n+]2ccccc2)cc1,1,-2,1,-6,13
Cc1ccc(CN(Cc2ccco2)C(=O)COc2ccccc2C)cc1,36*,-1,7,1,x
CC(C)=CCCC(C)c1cc(C(=O)NCCc2ccc(O)cc2)c(N)s1 (centres undefined),-2,x,x,x,-18
O=C(CSc1nc2nccnc2c(=O)n1CCc1c[nH]c2ccccc12)Nc1ccc(F)cc1,0,6,0,2,x
CN(C)c1ccc2c3c(cccc13)C(=O)N(c1ccccc1)C2=O,x,-6,22,1,x
CC1(C)CC(NC(=O)C(c2ccccc2)c2ccccc2)CC(C)(C)N1,-3,-32*,2,-1,-1
O=C(CCN1CCN(c2ccccc2F)CC1)Nc1ccccc1F,32*,6,0,-7,-25
Cc1cc(OC(=O)c2ccccc2Cl)cc(=O)n1C,35*,0,2,-2,86
CN1CCN(c2ccc(NC(=O)c3ccc(Br)o3)cc2)CC1,9,-41*,4,-10,-1
COc1ccc(C2NC(=O)NC(C)=C2[N+](=O)[O-])cc1 (centres undefined),7,-5,-2,-9,13
SMILES,DRD3 agonist,D1 antag,D1 agonist,D1 potentiator,DRD3 antagonist
O=P(O)(O)C(O)(Cc1cnc2ccccn12)P(=O)(O)O,-5,x,x,x,x
O=C(C[n+]1ccccc1)N/N=C/c1cc(Br)ccc1F,-14,-10,2,-4,u
Cc1c(Cl)cccc1Nc1sc(C(=O)c2ccccc2)c(N)c1S(=O)(=O)c1ccccc1,7,9,12,-1,x
CN(C)CCCN(C(=O)CCc1ccccc1)c1nc2c(F)cccc2s1,-21,3,35*,-13,0
O=C(CN1CCN(S(=O)(=O)c2ccccc2F)CC1)Nc1ccnn1C1CCCC1,8,-40*,6,-10,10
Cc1cccc(OCCOCCn2c(-c3ccc(Cl)cc3)nc3ccccc3c2=O)c1C,-5,-3,4,-1,x
O=C1C(c2cccc(Br)c2)N(CCc2ccccc2)C(=O)CN1C1CCCCC1 (centres undefined),5,-33*,-2,-1,x
O=C(CCCN1C(=O)/C(=C/c2ccccc2)SC1=S)NCCCn1ccnc1,8,-30*,14,4,-1
CCOc1ccc(NC(=O)CCN2CCN(c3ccccc3)CC2)cc1,26,2,-4,-2,-52*
CCOC(=O)C1CCCN(Cc2cc(Br)ccc2OC)C1 (centres undefined),-10,4,2,-1,-60*
Cc1ccc(S(=O)(=O)N2CCC(C(=O)NCC3CCCCC3)CC2)cc1,-15,-13,1,3,-65*
COc1ccc(CCNC(=O)c2cc(-c3cccs3)on2)cc1OC,36*,-6,8,-5,14
c1ccc2c(C[C@@H]3CNCCN3CCC34CC5CC(CC(C5)C3)C4)cccc2c1,0,x,x,x,12
Cc1nn(-c2ccccc2)nc1C(=O)Nc1cccc(C(=O)NC2CC2)c1,2,x,x,x,28
C=CCN1CC(C(=O)N2CCC(Cc3ccc(Cl)cc3)(C(=O)OCC)CC2)CC1=O (centres undefined),5,-32*,2,-2,-1
c1ccc2[nH]c3cc4ncnc4cc3nc2c1,1,-1,33*,3,-16
CCOc1ccc(-c2nc3scc(-c4cccs4)c3c(=O)[nH]2)cc1,5,-75*,5,-9,9
O=C1CN(S(=O)(=O)c2ccc3c(c2)OCCO3)CCN1S(=O)(=O)c1c(F)cccc1F,x,0,8,5,x
O=C1c2ccccc2S(=O)(=O)c2cc(N3CCN(C(=O)c4ccccc4)CC3)ccc21,64*,x,x,x,102
COCc1cc(C)nc2sc(C(=O)Nc3ccc(OC(F)(F)F)cc3)c(N)c12,-17,-1,1,-5,x
Cc1nc(SCC(=O)Nc2cc(C)on2)c2c(=O)n(C)c(=O)n(C)c2n1,-5,-64*,3,-16,12
CC(C)[C@H](NC(=O)c1ccc(Cl)c([N+](=O)[O-])c1)C(=O)NCc1ccc(F)cc1,-14,-17,4,-10,u
CCc1ccccc1N(C(=O)c1snc(C(N)=O)c1N)C(C(=O)NCC1CCCO1)c1c[nH]c2ccccc12 (centres undefined),3,23,6,5,-6
O=C(CSc1nc(NS(=O)(=O)c2ccccc2)cc(=O)[nH]1)Nc1ccc(Cl)cc1,-3,-14,3,-4,-17
COc1ccc(C)cc1NC(=O)Nc1ccc2c(c1)CCC2,-11,-44*,0,-4,u
